HP1b binding inh: inhibitors of HP1-beta chromodomain binding to methylated histone tails; Potency, µM (top dose mostly 114 µM), inactives show top-dose activity change, negative = inhibition, hits mostly inhibitors; AID 540317; P83916; 0.56% of 390,000 active; AlphaScreen HP1-beta / biotin-H3K9me3 peptide binding; note: potency is the fitted concentration of half-maximal effect; nearly all actives have a fitted effect of over 70% in size
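Compound inhibition of the preformed complex between 50 nM HP1-beta and 50 nM biotinylated H3K9me3 peptide was read by AlphaScreen. Buffer was PBS pH 7.4 with 0.01% Tween-20. Incubations ran 30 min at room temperature, with 10 ug/mL donor/acceptor beads.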
JMJD2A Tudor inh: blocks the human JMJD2A Tudor domain | O75164 | AlphaScreen JMJD2A-Tudor / H3K4me3 peptide binding | Potency, µM (doses to about 114 µM), for the others: top-dose activity change, negative = inhibition, hits mostly inhibitors | 4.4% of 390,000 active | AID 504339; note: potency is the fitted concentration of half-maximal effect; % is set by controls: 0 for no effect and ±100 for the full control effect; nearly all actives have a fitted effect of over 50% in size
BAZ2B block: inhibitors of human BAZ2B bromodomain | Q9UIF8 | Potency, µM (top dose mostly 114 µM), without a hit: at the highest dose activity change, negative = inhibition, usual class: inhibitors | AID 504333 | AlphaScreen BAZ2B-H3K14Ac peptide displacement | 4.4% of 360,000 active; note: potency is the fitted concentration of half-maximal effect; % is set by controls: 0 for no effect and ±100 for the full control effect; nearly all actives have a fitted effect of over 60% in size
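AlphaScreen displacement of biotin-H3(5-23)K14Ac peptide (50 nM final) from BAZ2B (50 nM final) in PBS pH 7.4, 0.01% Tween-20; complex preformed 30 min RT, then compounds (top 110 uM) 30 min RT, beads 20 min dark.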
CtBP-E1A inh: blocks the CtBP interaction with E1A. AlphaScreen GST-E1A/His-CtBP binding, 1536-well; hits give low values. activity change, % (concentration not given with the values). 0.49% of 340,000 active. AID 651724; in the data active = activity change below about -65%; inconclusive = mostly about -30% to -63%; note: % is set by controls: 0 for no effect and ±100 for the full control effect
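GST-E1A and His-tagged CtBP (125 nM each as 5X stock) were preincubated with pin-transferred compound for 2 h at 37 °C in the dark, then glutathione donor and nickel acceptor beads were added for 1 h before AlphaScreen reading.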
Six1-Eya2 blk: Six1/Eya2 interaction inhibition; Q15475+O00167; AlphaScreen GST-Six1/His-Eya2 binding, biochemical; hits give low values; activity change, % (test concentration not listed); 0.56% of 360,000 active; AID 651725; in the data active = activity change below about -65%; inconclusive = mostly about -30% to -63%; note: % is set by controls: 0 for no effect and ±100 for the full control effect
Target sequence (O00167 whole entry, looked up): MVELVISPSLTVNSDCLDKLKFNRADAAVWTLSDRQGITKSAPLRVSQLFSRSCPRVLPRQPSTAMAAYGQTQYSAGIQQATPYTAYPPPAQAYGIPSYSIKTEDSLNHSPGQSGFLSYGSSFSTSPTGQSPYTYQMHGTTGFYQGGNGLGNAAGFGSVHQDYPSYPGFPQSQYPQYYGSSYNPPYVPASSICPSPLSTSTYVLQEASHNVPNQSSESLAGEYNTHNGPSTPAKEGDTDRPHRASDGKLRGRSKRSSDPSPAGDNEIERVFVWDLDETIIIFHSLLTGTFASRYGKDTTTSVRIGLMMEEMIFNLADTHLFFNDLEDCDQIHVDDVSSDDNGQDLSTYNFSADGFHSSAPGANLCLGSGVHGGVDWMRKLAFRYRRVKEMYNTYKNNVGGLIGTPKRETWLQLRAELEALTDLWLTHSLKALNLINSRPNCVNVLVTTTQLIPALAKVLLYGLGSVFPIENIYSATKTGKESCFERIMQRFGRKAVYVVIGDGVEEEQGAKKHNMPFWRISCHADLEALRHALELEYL
Target sequence (Q15475 whole entry, looked up): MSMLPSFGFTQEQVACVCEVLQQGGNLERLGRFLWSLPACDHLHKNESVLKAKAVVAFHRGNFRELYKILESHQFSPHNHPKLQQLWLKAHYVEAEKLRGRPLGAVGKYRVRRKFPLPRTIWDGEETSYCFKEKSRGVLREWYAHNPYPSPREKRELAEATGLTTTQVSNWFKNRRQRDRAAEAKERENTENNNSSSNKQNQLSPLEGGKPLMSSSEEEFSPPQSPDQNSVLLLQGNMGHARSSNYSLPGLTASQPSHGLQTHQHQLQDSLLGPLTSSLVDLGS
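Six1/Eya2 binding was read as AlphaScreen signal after compounds were pinned into GST-Six1 plus His-tagged Eya2 (5X stock 250/500 nM) in pH 8.0 Tris/NaCl/TCEP buffer, beads added, then incubated 1 h, 37 C, dark.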
G9a block: blocks human histone lysine methyltransferase G9a; Q96KQ7; G9a H3K9 monomethylation, AlphaScreen, 2 h; Potency, µM (doses to about 102 µM), without a hit: at the top dose activity, negative = inhibition, hits mostly inhibitors; 8.8% of 350,000 active; AID 504332; note: potency is the fitted concentration of half-maximal effect; % is set by controls: 0 for no effect and ±100 for the full control effect; nearly all actives have a fitted effect of over 75% in size
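Signal arises when biotinylated H3K9 peptide, once monomethylated, bridges streptavidin donor and antibody-captured acceptor beads. Enzyme at 20 nM was preincubated 15 min with test compounds; peptide 500 nM and SAM 20 uM then reacted for 2 h.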
Numbers without * were called inactive; ? = inconclusive; · = no result shown; [ ] = another dose, or the depositor's remark. Compounds with a hit are over-represented: about 10% of the library has one in this group of screens. Unless noted, calls come from the whole dose curve; as a rule, active = well fitted inhibition curve with a large enough effect; inconclusive = small, poorly fitted or top-dose-only effect; inactive = no such curve, though single readings can be large or run the other way.

SMILES	HP1b binding inh	JMJD2A Tudor inh	BAZ2B block	CtBP-E1A inh	Six1-Eya2 blk	G9a block
CCOC(=O)c1c(C)sc(-c2c(-c3ccc4c(c3)OCCO4)[nH]c3c2c(=O)[nH]c(=O)n3C)c1O	21%	-12%	-34%	·	·	-25%[59 µM]
CN(C)c1ccc(-c2c(-c3ccc4c(c3)OCO4)noc2-c2ccsc2)cn1	11%	-20%	-6%	-1	-16	·
O=S(=O)(NC1CC1)c1ccc(S(=O)(=O)N2CCCC3(CCCCC3)C2)cc1	18%	1%	0%	9	6	8%[12.7 µM]
CN1CCN(C(=O)CCCN2C(=O)/C(=C/c3ccc(Cl)cc3)SC2=S)CC1	-10%	?	?	-13	-7	13%[12.7 µM]
O=C(C=C1CCN(c2ncc(C(F)(F)F)cc2Cl)CC1)NNC(=O)Nc1ccc(Cl)cc1	21%	-3%	4%	6	-1	-4%
CCOC(=O)c1ccc(N2C(=O)CC(SCC(=O)Nc3ccc(S(N)(=O)=O)cc3)C2=O)cc1 (centres undefined)	33%	-16%	-4%	-3	1	32µM*
O=C(O)CCCCCN1C(=O)C(O)=C(C(=O)/C=C/c2ccccc2)C1c1cccc([N+](=O)[O-])c1 (centres undefined)	27%	-17%	?	4	-14	45µM*
CCOc1ccc(C(NC(=O)CC)c2c(O)ccc3ccccc23)cc1 (centres undefined)	-2%	-27%	-31%	·	12	?
Cc1ccc(C(=O)Nc2nc3ccccc3[nH]2)cc1	7%	-16%	3%	-6	-3	-10%
O=C1C2=C(Nc3ccccc3SC2c2c(F)cccc2Cl)c2ccccc21 (centres undefined)	?	13µM*	·	·	·	?
CNCCOc1ccccc1OC(C)C	-25%	2.2µM*	?	9	1	18µM*
Oc1ccccc1/C=N/Nc1cc(N2CCCC2)nc(N2CCCC2)n1	?	28µM*	25µM*	0	?	?
CCOc1ccc(/C=C/C(=O)c2cc(Br)ccc(=O)c2O)cc1	-55%	50µM*	45µM*	10	-20	7.9µM*
CC(=NNC(=S)Nc1cccc(C)c1)c1ccccn1	?	50µM*	·	3	-81*	·
CC(C)CN1CCN(Cc2c[nH]c3ccccc23)CC1CCO (centres undefined)	18%	-17%	-4%	2	0	10%[0.501 µM]
OCCN1CCN(CCSc2ccccc2)CC1	0%	28µM*	-17%	3	4	?
CC(C)CCN1C(Nc2ccccc2)=NC[C@@H]1C	36%	-7%	-5%	-5	0	-11%
Cc1ccc(C(=O)O)cc1NC(=S)NC(=O)c1ccc(-c2ccc(Cl)cc2)o1	2%	0%[11.4 µM]	?	1	2	35µM*
CO[C@H]1C[C@@H]2CC[C@@H](C)[C@@](O)(O2)C(=O)C(=O)N2CCCC[C@H]2C(=O)O[C@H]([C@H](C)C[C@@H]2CC[C@@H](O)[C@H](OC)C2)CC(=O)[C@H](C)/C=C(\C)[C@@H](O)[C@@H](OC)C(=O)[C@H](C)C[C@H](C)/C=C/C=C/C=C/1C	·	·	·	·	·	-18%[12.7 µM]
Cc1ccc(NC(=O)c2cc(=O)n(Cc3ccccc3)c(=O)[nH]2)cc1C	-10%	10µM*	-29%	-2	0	1%
Cc1nc2nc(SCC(=O)NC(C)c3ccccc3)nn2c(C)c1Cc1c(F)cccc1Cl (centres undefined)	28%	-19%	-3%	·	·	-4%[59 µM]
O=c1cc(-c2ccccc2)nc2nc(SCc3ccccc3)[nH]n12	3%	?	79µM*	-8	-1	-12%[12.7 µM]
COc1cccc(NC(=S)N(CCCN2CCCC2)Cc2ccco2)c1	31%	-8%	-3%	-4	-6	16%
Cc1ccc(Nc2nc(N)c([N+](=O)[O-])c(N3CCC(C)CC3)n2)cc1C	?	56µM*	25µM*	0	2	?
NS(=O)(=O)c1ccc(NC(=S)NC2CCCCCC2)cc1	-21%	-29%	-2%	-1	4	?
SMILES	HP1b binding inh	JMJD2A Tudor inh	BAZ2B block	CtBP-E1A inh	Six1-Eya2 blk	G9a block
Cc1cccc(NC(=S)NNC(=O)CCn2nc(C)c([N+](=O)[O-])c2C)c1	6%	-9%	2%	-1	2	?
N#Cc1c(-c2ccco2)nc(SCC(=O)Nc2cccc(Cl)c2)[nH]c1=O	14%	?	-12%	6	-1	35µM*
CCOC(=O)c1ccccc1NC(=O)COC(=O)C1CC(=O)N(c2ccc3c(c2)OCCO3)C1 (centres undefined)	17%	-30%	-3%	7	3	?
Cn1cc(C(=O)NCc2ccccc2)c(=O)c2cc(S(=O)(=O)N3CCOCC3)ccc21	18%	?	·	·	·	2%[59 µM]
COc1ccc(-c2[nH]c(-c3ccc(C)cc3)nc2SCC(=O)NC2CCCC2)cc1	-7%	?	?	-21	-2	50µM*
CC1CN(C(=O)COC(=O)c2ccc(N(C)C)cc2)CC(C)O1 (centres undefined)	30%	-15%	-5%	1	0	-9%[59 µM]
C#CCOCCOCCOCCNc1nc(N2CCN(C(=O)C([C@@H](C)CC)n3cc(C(N)Cc4ccc(O)cc4)nn3)CC2)nc(N2CCN(C(=O)[C@H](CCC(=O)O)n3cc(C(N)CO)nn3)CC2)n1 (some centres undefined)	22%	56µM*	50µM*	-13	-11	?
O=C1CCN(Cc2ccccc2)S(=O)(=O)c2ccc(C(F)(F)F)cc21	91%	14%	9%	11	4	-8%[2.33 µM]
CC(C)(C)c1ccc(O)c(N=Cc2cc(Br)ccc2O)c1	?	4µM*	-20%	·	-1	1.8µM*
Cc1cc(C)n(/N=C/c2c[nH]c3ccccc23)c(=O)c1	19%	-17%	15%	11	6	3%
COc1cc(OC)c(OC)cc1CNc1sc2c(c1C(=O)Nc1ccccc1OC)CCC2	19%	?	-32%	·	·	13µM*
COc1ccc(Br)cc1CN1CCN(C(=O)c2ccco2)CC1	32µM*	7.1µM*	28µM*	2	-8	10µM*
CCN=c1scc(C)n1/N=C/c1ccc(O)c(O)c1O	?	45µM*	22µM*	?	?	5µM*
O=C(Nc1nnc([C@H]2C[C@H](O)[C@@H](CO)O2)s1)NC1CCCCC1	·	·	·	3	4	·
CCC(C(=O)O)C1OC(C(C)C(O)C(C)C(=O)C(CC)C2OC3(C=CC(O)C4(CCC(C)(C5CCC(O)(CC)C(C)O5)O4)O3)C(C)CC2C)C(C)CC1C (centres undefined)	·	·	·	·	·	-6%[12.7 µM]
CC(C)(C)c1ccc(C(=O)NCC(c2cccnc2)N2CCc3ccccc3C2)cc1 (centres undefined)	?	?	3.2µM*	·	·	?
CCN(C(=O)COC(=O)CSc1ccc([N+](=O)[O-])cc1)C1CCS(=O)(=O)C1 (centres undefined)	50µM*	35µM*	-5%	2	0	18%
Cc1cc(/C=C(\C#N)C(=O)O)c(C)n1CC1CCCO1 (centres undefined)	?	14µM*	-31%	·	-3	?
Nc1ccccc1Nc1c(F)c(F)nc(F)c1Cl	13%	-33%	?	-17	-21	13µM*
CN(C)c1ccc(C(=O)NCC2CCCO2)cc1 (centres undefined)	47%	-17%	-2%	2	6	?
CN1CCN(C(=O)CCN2C(=O)/C(=C\c3ccc(Cl)cc3Cl)SC2=S)CC1	?	16µM*	?	?	?	·
Cn1c(Cc2cccs2)n[nH]c1=S	-11%	?	-1%	9	9	?

Source: PubChem
